“And” between values parts separate entries of the source, which are not always exact repeats. Identical values can stand only once. In all, about 5,500 compounds went through this assay and about 2,000 (36%) were called active. Roughly 18% stayed inconclusive and do not appear here. No stated cut-off is given here; in the data, active means normalized growth mostly below about 0.91 (no sharp cut-off); inconclusive means no clear call, values can overlap the other calls; inactive means mostly above about 0.92. Some of the results follow.
Assay: chemical genetic growth profiling, strain panel (AID 1159580);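 further: tested at 20 µM; growth read once vehicle control cultures reached saturation at 30 °C; 1 = growth at the plate median or of vehicle wells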
Details: S. cerevisiae deletion strains, growth OD

Measured: normalized growth

O=C(O[C@@H]1Cc2c(O)cc(O)cc2O[C@@H]1c1ccc(O)c(O)c1)c1cc(O)c(O)c(O)c1
inactive: locus YAL021C, strain ccr4, stronger effect = lower value 0.925 | locus YAL026C, strain drs2, stronger effect = lower value 0.923 | locus YAL030W, strain snc1, stronger effect = lower value 1.01 | locus YBL061C, strain skt5, stronger effect = lower value 0.955 | locus YBR009C, strain hhf1, stronger effect = lower value 0.973 | locus YBR021W, strain FUR4, stronger effect = lower value 0.999 | locus YBR171W, strain sec66, stronger effect = lower value 1.04 | locus YBR229C, strain ROT2, stronger effect = lower value 0.987 | locus YBR279W, strain paf1, stronger effect = lower value 0.986 | locus YCL011C, strain gbp2, stronger effect = lower value 0.961 | locus YCL016C, strain dcc1, stronger effect = lower value 0.966 | locus YCL029C, strain bik1, stronger effect = lower value 0.975 | locus YCL061C, strain MRC1, stronger effect = lower value 0.986 | locus YCL069W, strain vba3, stronger effect = lower value 1 | locus YCR088W, strain abp1, stronger effect = lower value 1.03 | locus YDL005C, strain med2, stronger effect = lower value 1.04 | locus YDL040C, strain nat1, stronger effect = lower value 1.03 | locus YDL074C, strain BRE1, stronger effect = lower value 0.854 | locus YDL101C, strain DUN1, stronger effect = lower value 0.939 | locus YDL185W, strain tfp1, stronger effect = lower value 1.01 | locus YDL192W, strain arf1, stronger effect = lower value 0.993 | locus YDR001C, strain nth1, stronger effect = lower value 1.02 | locus YDR101C, strain arx1, stronger effect = lower value 1.01 | locus YDR137W, strain rgp1, stronger effect = lower value 0.975 | locus YDR150W, strain NUM1, stronger effect = lower value 0.961 | locus YDR159W, strain sac3, stronger effect = lower value 1.12 | locus YDR195W, strain ref2 1.1 | locus YDR297W, strain sur2, stronger effect = lower value 0.966 | locus YDR318W, strain mcm21, stronger effect = lower value 1.02 | locus YDR334W, strain swr1, stronger effect = lower value 0.935 | locus YDR335W, strain msn5, stronger effect = lower value 0.981 | locus YDR388W, stronger effect = lower value 1.01 | locus YDR392W, strain spt3, stronger effect = lower value 1.01 | locus YDR502C, strain sam2, stronger effect = lower value 1.02 | locus YEL003W, strain gim4, stronger effect = lower value 0.981 | locus YEL037C, strain rad23, stronger effect = lower value 0.984 | locus YEL061C, strain CIN8 (second series), stronger effect = lower value 1.03 | locus YEL061C, strain CIN8, stronger effect = lower value 0.947 | locus YER016W, strain bim1, stronger effect = lower value 1.03 | locus YER110C, stronger effect = lower value 1.03 | locus YER111C, strain swi4, stronger effect = lower value 0.986 | locus YER155C, strain BEM2 (second series), stronger effect = lower value 1.01 | locus YER155C, strain BEM2, stronger effect = lower value 1.04 | locus YER167W, strain BCK2, stronger effect = lower value 0.995 | locus YFR010W, strain ubp6, stronger effect = lower value 0.961 | locus YGL078C, strain dbp3, stronger effect = lower value 1.03 | locus YGL086W, strain mad1, stronger effect = lower value 0.954 | locus YGL167C, strain pmr1, stronger effect = lower value 1.02 | locus YGL227W, strain vid30, stronger effect = lower value 1.05 | locus YGL240W, strain doc1, stronger effect = lower value 1.04 | locus YGL248W, strain PDE1, stronger effect = lower value 0.941 | locus YGL253W, strain hxk2, stronger effect = lower value 0.979 | locus YGR135W, strain pre9, stronger effect = lower value 1.02 | locus YGR252W, strain gcn5, stronger effect = lower value 1.01 | locus YHR013C, strain ard1, stronger effect = lower value 0.852 | locus YHR030C, strain SLT2, stronger effect = lower value 0.965 and 0.994 | locus YHR079C, strain IRE1 (second series), stronger effect = lower value 1.02 | locus YHR079C, strain IRE1, stronger effect = lower value 0.996 | locus YHR094C, strain hxt1, stronger effect = lower value 1.03 | locus YHR129C, strain ARP1, stronger effect = lower value 0.931 | locus YHR200W, strain rpn10, stronger effect = lower value 1 | locus YIL125W, strain kgd1, stronger effect = lower value 1 | locus YIR030C, strain dcg1, stronger effect = lower value 1.04 | locus YJL092W, strain hpr5, stronger effect = lower value 1.04 | locus YJL095W, strain BCK1 (second series), stronger effect = lower value 0.997 | locus YJL095W, strain BCK1, stronger effect = lower value 0.898 and 0.984 | locus YJL115W, strain asf1, stronger effect = lower value 1.03 | locus YJL129C, strain trk1, stronger effect = lower value 1.06 | locus YJL134W, strain LCB3, stronger effect = lower value 0.98 | locus YJL154C, strain vps35, stronger effect = lower value 1.03 | locus YJL164C, strain tpk1, stronger effect = lower value 0.966 | locus YJL166W, strain qcr8, stronger effect = lower value 0.922 | locus YJL168C, strain set2, stronger effect = lower value 1.03 | locus YJL187C, strain SWE1, stronger effect = lower value 0.988
active: locus YBR023C, strain chs3, stronger effect = lower value 0.86 | locus YBR231C, strain swc5, stronger effect = lower value 0.817 | locus YDL035C, strain GPR1, stronger effect = lower value 0.853 | locus YDR069C, strain doa4, stronger effect = lower value 0.833 | locus YDR162C, strain NBP2, stronger effect = lower value 0.771 | locus YER015W, strain faa2, stronger effect = lower value 0.808 | locus YGL173C, strain kem1, stronger effect = lower value 0.848 | locus YHR027C, strain rpn1, stronger effect = lower value 0.699 | locus YHR142W, strain chs7, stronger effect = lower value 0.851 | locus YIL066C, strain RNR3, stronger effect = lower value 0.793 | locus YIL073C, strain SPO22, stronger effect = lower value 0.665 | locus YJL187C, strain SWE1 (second series), stronger effect = lower value 0.854

Source: PubChem BioAssay AID1159580 (chemical genetic matrix, 2015)
